Measured values as given in PubChem BioAssay (Tox21).
Values without a mark were called inactive. Inconclusive results are not listed. Where a call stands in place of a potency, no number is given. Active and inactive are the calls of the source. Calls follow the shape of the dose curve; as a rule, active = well fitted curve in the direction sought with a large enough effect in the repeat runs; inconclusive = weak or mixed curves; inactive = no such curve, though single readings can be large; an effect the other way counts as inactive or inconclusive.

Assays:
[1] = Human pregnane X receptor (PXR) small molecule agonists, qHTS cell viability counter screen (AID 1346977); also: nearly all actives have a fitted effect of over 50% in size
How it was run: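 In each well, the PXR reporter HepG2 line was checked for viability: CellTiter-Fluor reagent added 23hr post-dosing, fluorescence read after 1hr incubation at 37C.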

[2] = Caspase-3/7 induction in HepG2 cells by small molecules, qHTS assay (AID 1346978); also: nearly all actives have a fitted effect of over 15% in size
How it was run: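 Wild-type HepG2 cells (2,000/well) were settled 5 h at 37 C, 5% CO2, then exposed to compounds in DMSO for 17 h. Caspase-3/7 activity was read by luminescence 30 min after adding Caspase-Glo 3/7 reagent at room temperature.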

[3] = Caspase-3/7 induction in CHO-K1 cells by small molecules, qHTS cell viability counter screen (AID 1346979); also: nearly all actives have a fitted effect of over 35% in size
How it was run: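 Following a 5hr settling period, CHO-K1 cells at 1,500 per well received DMSO-dissolved compounds. Cell viability was quantified 16hr later by CellTiter-Fluor fluorescence, measured after 1hr with reagent at 37C.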

[4] = Caspase-3/7 induction in CHO-K1 cells by small molecules, qHTS assay (AID 1346980); also: nearly all actives have a fitted effect of over 15% in size
How it was run: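 Wild-type cells were seeded at 1,500 per well and settled 5 hr at 37 C, 5% CO2, then exposed to DMSO-dissolved compounds for 17 hr. Caspase-Glo 3/7 reagent was added, and luminescence was read after 30min at room temperature.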

[5] = Caspase-3/7 induction in HepG2 cells by small molecules, qHTS cell viability counter screen (AID 1346981); also: series mostly up to about 92 µM; nearly all actives have a fitted effect of over 30% in size
How it was run: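 Counter screen for cytotoxicity: HepG2 exposed 16 hr to compounds, then CellTiter-Fluor viability signal (fluorescence, 1 hr reagent incubation).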

[6] = target: Nuclear receptor subfamily 1 group I member 2 (Homo sapiens) (UniProt O75469); test: Human pregnane X receptor (PXR) small molecule agonists, qHTS assay (AID 1346982); also: nearly all actives have a fitted effect of over 35% in size; also: potency is read from the fitted curve at half-maximal effect
How it was run: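 Luminescence (ONE-Glo, 30 min RT) after 24 hr compound exposure of PXR-Luc HepG2 cells; cells rested 5 hr post-plating in 5% charcoal-stripped FBS medium.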

[7] = target: Nuclear receptor subfamily 1 group I member 2 (Rattus norvegicus) (UniProt Q9R1A7); test: Rat pregnane X receptor (rPXR) activation by small molecules, qHTS assay (AID 1346983); details: rPXR luciferase reporter cells, One-Glo luminescence, 24 h; hits give high values; also: nearly all actives have a fitted effect of over 20% in size
How it was run: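 Cell-based rPXR luciferase reporter assay, 2,000 cells per well, rested 5hr at 37 C before compound addition in DMSO, then 24 hr at 37 C. One-Glo reagent was added and luminescence read after 30 min at room temperature.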

[8] = target: Nuclear receptor subfamily 1 group I member 2 (Homo sapiens) (UniProt O75469); test: CYP3A4 induction through human pregnane X receptor (PXR) by small molecules, qHTS assay (AID 1346984); also: nearly all actives have a fitted effect of over 40% in size
How it was run: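 DPX-2 reporter cells; 24h cpd, 37C; Luciferin-IPA 3uM final x3h; One-Glo 30 min RT; lumi read.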

[9] = target: Nuclear receptor subfamily 1 group I member 2 (Homo sapiens) (UniProt O75469); test: Human pregnane X receptor (PXR) activation by small molecules, qHTS assay (AID 1346985); also: nearly all actives have a fitted effect of over 40% in size
How it was run: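 DPX-2 cells (HepG2 co-transfected with a PXR response element and a CYP3A4-promoter luciferase construct) were seeded at 2,000 per well, rested 5 hr at 37C, then exposed to DMSO-dissolved compounds for 24 hr. Activation was read as luciferase luminescence.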

Chain of Nuclear receptor subfamily 1 group I member 2 (Homo sapiens) (O75469 whole entry, looked up): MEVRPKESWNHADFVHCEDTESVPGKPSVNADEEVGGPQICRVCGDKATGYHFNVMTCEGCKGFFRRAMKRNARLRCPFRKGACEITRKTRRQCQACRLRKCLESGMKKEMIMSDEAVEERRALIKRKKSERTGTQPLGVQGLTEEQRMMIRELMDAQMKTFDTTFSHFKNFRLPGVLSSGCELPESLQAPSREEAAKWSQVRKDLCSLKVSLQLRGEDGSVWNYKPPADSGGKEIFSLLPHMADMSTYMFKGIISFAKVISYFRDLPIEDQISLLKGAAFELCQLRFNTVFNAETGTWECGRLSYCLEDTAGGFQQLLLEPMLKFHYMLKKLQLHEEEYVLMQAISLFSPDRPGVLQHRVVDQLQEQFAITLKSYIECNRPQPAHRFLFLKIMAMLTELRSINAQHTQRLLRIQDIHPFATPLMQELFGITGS
Chain of Nuclear receptor subfamily 1 group I member 2 (Rattus norvegicus) (Q9R1A7 whole entry, looked up): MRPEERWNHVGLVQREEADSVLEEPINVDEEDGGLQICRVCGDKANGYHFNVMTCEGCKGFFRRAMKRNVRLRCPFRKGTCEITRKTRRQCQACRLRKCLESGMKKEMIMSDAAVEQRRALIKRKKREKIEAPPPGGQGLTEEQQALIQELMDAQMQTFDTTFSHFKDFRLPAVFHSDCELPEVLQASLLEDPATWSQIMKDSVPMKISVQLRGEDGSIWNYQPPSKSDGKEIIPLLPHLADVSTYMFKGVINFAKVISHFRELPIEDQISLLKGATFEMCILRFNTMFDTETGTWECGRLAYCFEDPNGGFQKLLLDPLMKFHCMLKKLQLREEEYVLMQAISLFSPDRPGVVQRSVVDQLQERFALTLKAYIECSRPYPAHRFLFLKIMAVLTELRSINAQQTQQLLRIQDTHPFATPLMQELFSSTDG

NC(=O)c1cn(Cc2c(F)cccc2F)nn1
Potency [1]: inactive
Potency [2]: inactive
Potency [3]: inactive
outcome [4]: inactive
Potency [5]: inactive
Potency [6]: inactive
max activation [7]: -1.62%
Potency [8]: inactive
Potency [9]: inactive

CC/C=C\CC/C=C/C(OCC)OCC
Potency [1]: inactive
Potency [2]: inactive
Potency [3]: inactive
outcome [4]: inactive
Potency [5]: inactive
Potency [6]: 24.3 µM (active)

COCCc1ccc(OCC(O)CNC(C)C)cc1 (stereo unspecified)
Potency [1]: inactive
Potency [2]: inactive
Potency [3]: inactive
outcome [4]: inactive
Potency [5]: inactive
max activation [7]: -0.133%

CC/C=C\CCOC(C)=O
Potency [1]: inactive
Potency [2]: inactive
Potency [3]: inactive
outcome [4]: inactive
Potency [5]: inactive
Potency [6]: inactive

O=C(O)CN(CCOCCOCCN(CC(=O)O)CC(=O)O)CC(=O)O
activity change, negative = cytotoxicity [1]: 6.91% [at 0.349 µM]
caspase activation [2]: -0.864% [at 0.349 µM]
activity change, negative = cytotoxicity [3]: 10.9% [at 0.349 µM]
caspase-3/7 activation [4]: 0.707% [at 0.349 µM]
activity change, negative = cytotoxicity [5]: 2.16% [at 0.349 µM]
activation [6]: -3.68% [at 0.349 µM]

O=c1[nH]c(=O)n([C@H]2C[C@H](O)[C@@H](CO)O2)cc1I
Potency [1]: inactive
Potency [2]: inactive
Potency [3]: inactive
outcome [4]: inactive
Potency [5]: inactive
max activation [7]: 6.42%

Nc1ccccc1S(=O)(=O)O
Potency [1]: inactive
Potency [2]: inactive
Potency [3]: inactive
outcome [4]: inactive
Potency [5]: inactive
Potency [6]: inactive

CC[N+](C)(C)c1cccc(O)c1
Potency [1]: inactive
Potency [2]: inactive
Potency [3]: inactive
outcome [4]: inactive
Potency [5]: inactive
max activation [7]: -3.46%

ClC(Cl)(Br)Br
Potency [1]: inactive
Potency [2]: inactive
Potency [3]: inactive
outcome [4]: inactive
Potency [5]: inactive
Potency [6]: inactive

CCOc1ccc(C(=O)OCCN(CC)CC)cc1
Potency [1]: inactive
Potency [2]: inactive
Potency [3]: inactive
outcome [4]: inactive
Potency [5]: inactive
Potency [6]: inactive
max activation [7]: -2.52%
Potency [8]: inactive
Potency [9]: inactive

C[C@](N)(Cc1ccc(O)cc1)C(=O)O
activity change, negative = cytotoxicity [1]: -1.21% [at 8.39 µM]
caspase activation [2]: -1.17% [at 8.39 µM]
activity change, negative = cytotoxicity [3]: -0.609% [at 8.39 µM]
caspase-3/7 activation [4]: 0.841% [at 8.39 µM]
activity change, negative = cytotoxicity [5]: -1.6% [at 8.39 µM]
activation [6]: -9.59% [at 8.39 µM]
max activation [7]: 0.627%
Potency [8]: inactive
Potency [9]: inactive

CC(=O)Nc1c(I)cc(I)c(C(=O)O)c1I
Potency [1]: inactive
Potency [2]: inactive
Potency [3]: inactive
outcome [4]: inactive
Potency [5]: inactive
Potency [6]: inactive
max activation [7]: -2.53%
Potency [8]: inactive
Potency [9]: inactive

C=CCCCCCCCCC=O
Potency [1]: inactive
Potency [2]: inactive
Potency [3]: inactive
outcome [4]: inactive
Potency [5]: inactive
Potency [6]: inactive

C1OCOCO1
Potency [1]: inactive
Potency [2]: inactive
Potency [3]: inactive
outcome [4]: inactive
Potency [5]: inactive
Potency [6]: inactive

CC(=O)CC(C)C
Potency [1]: inactive
Potency [2]: inactive
Potency [3]: inactive
outcome [4]: inactive
Potency [5]: inactive
Potency [6]: inactive

CCCc1cc(C(N)=S)ccn1
Potency [1]: inactive
Potency [2]: inactive
Potency [3]: inactive
outcome [4]: inactive
Potency [5]: inactive
Potency [6]: inactive
max activation [7]: 0.144%
Potency [8]: inactive
Potency [9]: inactive

OCCOc1ccc(OCCO)cc1
Potency [1]: inactive
Potency [2]: inactive
Potency [3]: inactive
outcome [4]: inactive
Potency [5]: inactive
Potency [6]: inactive

COc1c(N2C[C@@H]3CCCN[C@@H]3C2)c(F)cc2c(=O)c(C(=O)O)cn(C3CC3)c12
Potency [1]: inactive
Potency [2]: inactive
Potency [3]: inactive
outcome [4]: inactive
Potency [5]: inactive
Potency [6]: inactive
max activation [7]: -3.75%
Potency [8]: inactive
Potency [9]: inactive

CCCCCCCCCCCCN(CCCCCCCCCCCC)CCCCCCCCCCCC
Potency [1]: inactive
Potency [2]: inactive
outcome [4]: inactive
Potency [5]: inactive
Potency [6]: inactive

CN1N=C(C(N)=O)CCC1=O
Potency [1]: inactive
Potency [2]: inactive
Potency [3]: inactive
outcome [4]: inactive
Potency [5]: inactive
Potency [6]: inactive

O=C1NC(=O)[C@@]2(CCOc3ccc(F)cc32)N1
Potency [1]: inactive
Potency [2]: inactive
Potency [3]: inactive
outcome [4]: inactive
Potency [5]: inactive
Potency [6]: inactive
max activation [7]: -0.447%
Potency [8]: inactive
Potency [9]: inactive

Cc1cccc(C)c1NC(=O)C(C)N (stereo unspecified)
Potency [1]: inactive
Potency [2]: inactive
Potency [3]: inactive
outcome [4]: inactive
Potency [5]: inactive
Potency [6]: inactive
max activation [7]: -0.615%
Potency [8]: inactive
Potency [9]: inactive

CC(C)OC(=O)c1ccccc1
Potency [1]: inactive
Potency [2]: inactive
Potency [3]: inactive
outcome [4]: inactive
Potency [5]: inactive
Potency [6]: inactive
